From publication PMC7819943, “Rice protein-binding microarrays: a tool to detect cis-acting elements near promoter regions in rice”
Over roughly 39,000 sequences, “fluorescence intensity (a.u.)” has its median near 4,300; the highest 2% begin near 39,000. What follows is part of a selection rich in the highest values, with near analogues and random picks from the rest.

biological target: T1, OsSMF1 (Oryza sativa, UniProt Q6ZLB0 1-436); test: protein-binding microarray (RPBM); PBS, 2% BSA, 51.3 ng/ul salmon testes DNA, 50 uM zinc acetate, 200 nM TF, 25 C, 1 h; high values mean tight binding; conditions: protein: recombinant; tags: N-terminal polyhistidine and DsRed monomer fusion (pET32a); chain copies: 2; label: CyDye5-dUTP incorporated in the synthesized complementary strand; 3' TTTTT single-stranded linker to array surface; dsDNA, one strand shown
T1 sequence: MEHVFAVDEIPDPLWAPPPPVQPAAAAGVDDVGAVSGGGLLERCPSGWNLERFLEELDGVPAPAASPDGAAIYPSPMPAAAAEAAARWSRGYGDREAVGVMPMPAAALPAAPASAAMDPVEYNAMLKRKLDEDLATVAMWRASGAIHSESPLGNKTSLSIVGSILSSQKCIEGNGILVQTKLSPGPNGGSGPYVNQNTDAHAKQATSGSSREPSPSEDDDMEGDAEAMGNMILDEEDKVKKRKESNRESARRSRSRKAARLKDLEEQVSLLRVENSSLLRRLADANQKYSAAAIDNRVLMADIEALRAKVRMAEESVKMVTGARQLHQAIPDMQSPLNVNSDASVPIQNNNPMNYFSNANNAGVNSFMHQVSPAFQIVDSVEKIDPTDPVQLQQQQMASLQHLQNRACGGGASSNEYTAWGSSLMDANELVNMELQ
Outline: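 Binding signal here means per-feature fluorescence intensity in arbitrary units. The values were read on an Axon 4000B scanner after a custom Agilent array, double-stranded by primer extension with Cy5-dUTP, was incubated with 200 nM protein at 25 °C for 1 h in PBS with 2% BSA, salmon testes DNA and 50 µM zinc acetate, then washed. The proteins were transcription factors with an N-terminal polyhistidine tag and DsRed, expressed in E. coli BL21-CodonPlus and purified on Ni–NTA.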

Row | Sequence | binding signal
1 | AAGTTATAACCCACTACATACAAAGATACCACGTCATCATCGGAGTCACCTAGTGCAG | 15900 fluorescence intensity (a.u.)
2 | ATCGTCGTCGCCGCCGCCTCCCATGTCGTTGCTGTCGCCGCGGAGTCACCTAGTGCAG | 3240 fluorescence intensity (a.u.)
3 | GATGGCGGTTTTGCTGATGTGGCGTTGACGTGCCGACCCGCGGAGTCACCTAGTGCAG | 13200 fluorescence intensity (a.u.)
4 | GATTTGCTTACATGAATAAGGTTGATTTGCATCGGCAAGACGGAGTCACCTAGTGCAG | 4000 fluorescence intensity (a.u.)
5 | TCTCTTCCCCTCTCCGCGCCGCCCTCCGCCCCGCCCGCGGCGGAGTCACCTAGTGCAG | 3270 fluorescence intensity (a.u.)
6 | TGTCAATAATGCATCCTGCAGCTAACATCAAATGACATGGCGGAGTCACCTAGTGCAG | 3150 fluorescence intensity (a.u.)
7 | ACCATGGTCTAACCTACGTGGCATGCCACGTGTGCGTGTGCGGAGTCACCTAGTGCAG | 56000 fluorescence intensity (a.u.)
8 | ACCTGGTAACTGAACACAGGATGGAAACTCTGAATAATGACGGAGTCACCTAGTGCAG | 3250 fluorescence intensity (a.u.)
9 | ATCTTCTTCTTCATCGCTGTGCAGCTACACACTCTCACTGCGGAGTCACCTAGTGCAG | 3180 fluorescence intensity (a.u.)
10 | AATAAGTAGTTGGTGATACGTGTTAGCCACGAGGCATATACGGAGTCACCTAGTGCAG | 4020 fluorescence intensity (a.u.)
11 | CTCCTCTCCGATGAAGACCTGCCACCGGTCTGAACCATCTCGGAGTCACCTAGTGCAG | 64300 fluorescence intensity (a.u.)
12 | GCATTATATTAGTAGGTCGTGTATTATATTAGTAGGTACTCGGAGTCACCTAGTGCAG | 4260 fluorescence intensity (a.u.)
13 | GATATAATTGCCACGTAAGCGCCACGTCAATGCCACGTGCCGGAGTCACCTAGTGCAG | 52100 fluorescence intensity (a.u.)
14 | TAGTACCTTTACTTTTCAGTTTTCACCCCATGTGGCATACCGGAGTCACCTAGTGCAG | 3620 fluorescence intensity (a.u.)
15 | GGGGCCACATCGTCAGTGAAACGGACGGGTATAGGGTTAGCGGAGTCACCTAGTGCAG | 3270 fluorescence intensity (a.u.)
16 | GTTCCATTGGTTTGTAATAATGAAGCCTGCCTAGTGCTTTCGGAGTCACCTAGTGCAG | 32100 fluorescence intensity (a.u.)
17 | GCTTGCTGCTGCTGCTGCTGATAGTTTAGCTTGAGAGAGCCGGAGTCACCTAGTGCAG | 22700 fluorescence intensity (a.u.)
18 | TGTGACCGGTTTTGATTAGTTAAGGGACGCCGGGTATCTGCGGAGTCACCTAGTGCAG | 31600 fluorescence intensity (a.u.)
19 | AGTAAAAGGAGCCACGTAGGCGCCACGTCATCCAAAACCACGGAGTCACCTAGTGCAG | 47600 fluorescence intensity (a.u.)
20 | CTGGATCGAATTGCCACGTAAGCGCCACGTCAGTGCCACACGGAGTCACCTAGTGCAG | 20700 fluorescence intensity (a.u.)
21 | ATCGCCCCGCTGACCGCCTCCTCCCGCGGCTGTCCGAGCGCGGAGTCACCTAGTGCAG | 41300 fluorescence intensity (a.u.)
22 | GGGTCATTTGTCCCTTTCTGGAATGAAGTGCTTTGTAAAACGGAGTCACCTAGTGCAG | 33100 fluorescence intensity (a.u.)
23 | ACATCCACAACCATCTCCACCTCACCTCGTCCATCGTCTCCGGAGTCACCTAGTGCAG | 6010 fluorescence intensity (a.u.)
24 | TGGCGCGACTGCTCGGGTCACCATAAATACGGGTAGGTGGCGGAGTCACCTAGTGCAG | 3940 fluorescence intensity (a.u.)

Row | Sequence | binding signal
25 | TGTCAAATCATGACGCAATTAGGCTCAGAAGATTCGTCTCCGGAGTCACCTAGTGCAG | 4030 fluorescence intensity (a.u.)
26 | TGATTAAAGTATTCTTATTTCTCTTTTGAGCAATATCTAACGGAGTCACCTAGTGCAG | 21900 fluorescence intensity (a.u.)
27 | CTTCTCCTGCATGGCAAGTCGCTGATCACAACTACGCATCCGGAGTCACCTAGTGCAG | 3610 fluorescence intensity (a.u.)
28 | GTTTGAATAGGTCTTTCGTCCCACGTGGCATTGACGTGGCCGGAGTCACCTAGTGCAG | 45700 fluorescence intensity (a.u.)
29 | GGAATGGATAGTGTTCTCGGAAGGAAATTGGTGCTGATGTCGGAGTCACCTAGTGCAG | 45600 fluorescence intensity (a.u.)
30 | CGACGTCGGCGAGGGAGGGCTTCCTGGGCACGTCGGCGAGCGGAGTCACCTAGTGCAG | 3150 fluorescence intensity (a.u.)
31 | TCTTCCCGCTCGCCACGTCAGCGCCATGTGAGCAAAACTACGGAGTCACCTAGTGCAG | 15500 fluorescence intensity (a.u.)
32 | TTCACGCCCTGTAACATCGTGTGCATCCATCCCTCCACCGCGGAGTCACCTAGTGCAG | 4190 fluorescence intensity (a.u.)
33 | CTTATTATGGTTATATGTGCAGGTATGGAGTAATAACTGACGGAGTCACCTAGTGCAG | 46400 fluorescence intensity (a.u.)
34 | CCTACACTGAAGTTAAGCAGATCTTCCAGGCCTCGTGTTTCGGAGTCACCTAGTGCAG | 43800 fluorescence intensity (a.u.)
35 | TTCGCTGACACGCCCCGTCCACTCTTGTCCACGCTGCGCCCGGAGTCACCTAGTGCAG | 3380 fluorescence intensity (a.u.)
36 | AGTAGTATTGGCTTGGGGTGTTGCCACGTCATCACCTGGTCGGAGTCACCTAGTGCAG | 55000 fluorescence intensity (a.u.)
37 | CTATATTTTACTATAAGCTTAATCAAACTTCAAAATATTTCGGAGTCACCTAGTGCAG | 14400 fluorescence intensity (a.u.)
38 | ATGATCAGATACACACTCTGGCTTGGCTTGTAGCTGCAACCGGAGTCACCTAGTGCAG | 50400 fluorescence intensity (a.u.)
39 | TCCCAATTGACTAGAGGATGCTTCAGAGATGAAAACATGGCGGAGTCACCTAGTGCAG | 3190 fluorescence intensity (a.u.)
40 | ATGTCTTAAGCAAGTTTTGACATCCTCATTACAGTGCGGCCGGAGTCACCTAGTGCAG | 3390 fluorescence intensity (a.u.)
41 | AATCCGCCGAGGGACTTATTGTGACCGGTTTTGATTAGTTCGGAGTCACCTAGTGCAG | 19600 fluorescence intensity (a.u.)
42 | CGTCGTGCCTACGGGCCGTTCGCGTGTCGTGTCGGCCCAACGGAGTCACCTAGTGCAG | 3850 fluorescence intensity (a.u.)
43 | TTTCTAATTCGTCATTCACCTCTCTCCTCCATCTCTACCCCGGAGTCACCTAGTGCAG | 3520 fluorescence intensity (a.u.)
44 | CGCGCGTGCGGTTCTTGTGTCCGAGGGTGGTGGTGTGTGGCGGAGTCACCTAGTGCAG | 3360 fluorescence intensity (a.u.)
45 | CATAGCCCTCTGTCGCGGGCGCCGCTGTCCACCGTCCTCCCGGAGTCACCTAGTGCAG | 43900 fluorescence intensity (a.u.)
46 | AAGTGCCTACCAAGCCAGCATCGTGTCATAGCCGGAGCATCGGAGTCACCTAGTGCAG | 3730 fluorescence intensity (a.u.)
47 | CGAGATATAATTGCCATGTCATTGCCACGTCAATGTCACGCGGAGTCACCTAGTGCAG | 49600 fluorescence intensity (a.u.)
